# PubChem BioAssay AID1159580 (chemical genetic matrix, 2015)
# Screen size: about 5,500 compounds; about 2,000 (36%) were called active. Not shown: some 18% with an inconclusive outcome. This is one part of the list. Values without a mark were called inactive. No stated cut-off is given here; in the data, active means normalized growth mostly below about 0.91 (no sharp cut-off); inconclusive means no clear call, values can overlap the other calls; inactive means mostly above about 0.92.
# Assay: chemical genetic growth profiling, strain panel (AID 1159580);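 further: tested at 20 µM; growth read once vehicle control cultures reached saturation at 30 °C; 1 = growth at the plate median or of vehicle wells; lower values mean less growth of the strain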
# Details: S. cerevisiae deletion strains, growth OD
smiles,measurement,setting,value
CC(N)(C(=O)O)c1ccc(C(=O)O)cc1 (stereo not drawn),normalized growth,"locus YAL013W, strain DEP1, active compounds read low",1.01
same,normalized growth,"locus YAL040C, strain CLN3, active compounds read low",1.12 [resistant] (active)
same,normalized growth,"locus YCL061C, strain MRC1 (second series), active compounds read low",1.01
same,normalized growth,"locus YDR150W, strain NUM1, active compounds read low",0.998
same,normalized growth,"locus YDR363W, strain ESC2, active compounds read low",1.03
same,normalized growth,"locus YER002W, strain NOP16, active compounds read low",0.995
same,normalized growth,"locus YGR229C, strain SMI1, active compounds read low",1.01
same,normalized growth,"locus YMR263W, strain SAP30, active compounds read low",0.996
same,normalized growth,"locus YMR307W, strain GAS1, active compounds read low",1
same,normalized growth,"locus YNL175C, strain NOP13, active compounds read low",1
same,normalized growth,"locus YNL197C, strain WHI3, active compounds read low",1.02
same,normalized growth,"locus YNL224C, strain SQS1, active compounds read low",1
same,normalized growth,"locus YOR083W, strain WHI5 (second series), active compounds read low",1.02
